38 compounds from PubChem BioAssay (NCATS) can be followed below.

Records with an inconclusive call do not appear. Where a call stands in place of a potency, no number is given. A number with no mark means an inactive call. The source made the active and inactive calls. Calls follow the shape of the full dose curve; tested in HEK293 reporter line.

One test is described as follows: qHTS for Inhibitors of the Functional Ribonucleoprotein Complex (vRNP) of Lassa (LASV) Arenavirus: LASV Primary Screen - GLuc reporter signal (AID 1347082). Also: nearly all actives have a fitted effect of over 60% in size. The following applies: LASV minigenome vRNP, Gaussia luciferase reporter; series mostly up to 57.5 µM.
Regarding `O=C(/C=C/c1ccccc1)OCc1ccccc1`, the Potency entry is “inactive”.
For `O=C(c1ccccc1)c1ccccc1`, the Potency result was “inactive”.
The same measure, in the same setting: the entry for `CCCCCCCCCCCCCCCCCCO` is “inactive”; for `Cn1c(=O)c2[nH]c(Br)nc2n(C)c1=O` it is “inactive”; for `Nc1c[n+](N2CCOCC2)no1` it is “inactive”.
Same read-out and setting: the entry for `O=C(O)c1cc(=O)c2ccccc2o1` is “inactive”; for `CC1(C)OC(=O)NC1=O` it is “inactive”.
In the case of `CC(=O)Oc1cc(C(C)C)c(OCCN(C)C)cc1C`, the Potency entry is “inactive”.
On the same count and under the same terms, the entry for `O=C(O)CN(CCN(CC(=O)O)CC(=O)O)CCN(CC(=O)O)CC(=O)O` is “inactive”; for `CCCCCCCCCCCCOCCO` it is “inactive”; for `OC[C@H]1O[C@@H](n2cnc3c2NC=NC[C@H]3O)C[C@@H]1O` it is “inactive”.
Still for that read-out and setting: for `O=C(OOC(=O)c1ccccc1)c1ccccc1` the value was “inactive”; for `CC(=O)Nc1c(I)cc(I)c(C(=O)O)c1I`, “inactive”.
On the same count and under the same terms, the entry for `CCN(CC)S(=O)(=O)c1ccc(C(=O)O)cc1` is “inactive”; for `CC(=O)Nc1ncc([N+](=O)[O-])s1` it is “inactive”.
In the case of `Cc1cccc(C)c1NC(=O)CN1CCCCCC1`, the Potency result was “inactive”.
With `Nc1ccc(/C=C/c2ccc(N)cc2S(=O)(=O)O)c(S(=O)(=O)O)c1`, the activity change, negative = inhibition is -2.51% [at 0.757 µM].
As to `CC(=O)N[C@@H](CC(C)C)C(=O)O`, the Potency entry is “inactive”.
On the same count and under the same terms, for `CC(C)(Oc1ccc(C2CC2(Cl)Cl)cc1)C(=O)O` (stereo unspecified) the value was “inactive”; for `O=C(O)CSCC(=O)NC1CCSC1=O` (stereo unspecified), “inactive”.
Regarding `Nc1nc(N)nc(-c2cc(Cl)ccc2Cl)n1`, the Potency entry was “inactive”.
Same read-out and setting: for `CCCOC(=O)c1ccccc1` the value was “inactive”.
On the same count and under the same terms, the entry for `CC(=O)Oc1cccc(O)c1` is “inactive”; for `Cc1scc2c1N(C(=O)CN1CCN(C)CC1)c1ccccc1NC2=O` it is “inactive”.
Still for that read-out and setting: the entry for `CO[C@]12C[C@@H](COC(=O)c3cncc(Br)c3)CN(C)[C@@H]1Cc1cn(C)c3cccc2c13` is “inactive”; for `COC(=O)N/N=C/c1c[n+]([O-])c2ccccc2[n+]1[O-]` it is “inactive”.
As to `CCN1CCC[C@H]1CNC(=O)c1c(O)c(Cl)cc(Cl)c1OC`, the Potency result was “inactive”.
Still for that read-out and setting: the entry for `Nc1ccc(S(=O)(=O)NCc2ccccc2)cc1` is “inactive”.
On the same count and under the same terms, for `Oc1ccc(OCc2ccccc2)cc1` the value was “inactive”.
Same read-out and setting: for `CCN(CC)C(=O)c1ccc(O)c(OC)c1` the value was “inactive”; for `CCC(C)(CN(C)C)OC(=O)c1ccccc1` (stereo unspecified), “inactive”; for `OC1(c2ccc(Cl)cc2)CCNCC1`, “inactive”.
On to `CSCC[C@H](NC(=O)[C@H](Cc1c[nH]c2ccccc12)NC(=O)CCNC(=O)OC(C)(C)C)C(=O)N[C@@H](CC(=O)O)C(=O)N[C@@H](Cc1ccccc1)C(N)=O`, for which the Potency result was “inactive”.
Same read-out and setting: the entry for `CCCc1c(OCCCCc2nn[nH]n2)ccc(C(C)=O)c1O` is “inactive”; for `Cc1c(NC(C)C)c(=O)n(-c2ccccc2)n1C` it is “inactive”.
The same measure, in the same setting: the entry for `CCCCNC(=O)NS(=O)(=O)c1ccc(N)cc1` is “inactive”; for `OC[C@@H](O)[C@@H](O[C@@H]1O[C@H](CO)[C@H](O)[C@H](O)[C@H]1O)[C@H](O)[C@@H](O)CO` it is “inactive”; for `Cn1cc(S(C)=O)c(=O)c2ccc(F)cc21` (stereo unspecified) it is “inactive”.

A further test can be described thus: qHTS for Inhibitors of the Functional Ribonucleoprotein Complex (vRNP) of Lassa (LASV) Arenavirus: Viability assay - alamar blue signal for LASV Primary Screen (AID 1347083). Also: nearly all actives have a fitted effect of over 80% in size. The following applies: cell viability, alamar blue fluorescence (LASV minigenome counter-screen); series mostly up to 57.5 µM.
In the case of `O=C(/C=C/c1ccccc1)OCc1ccccc1`, the Potency entry is “inactive”.
Still for that read-out and setting: the entry for `O=C(c1ccccc1)c1ccccc1` is “inactive”; for `CCCCCCCCCCCCCCCCCCO` it is “inactive”.
As for `Cn1c(=O)c2[nH]c(Br)nc2n(C)c1=O`, the Potency entry was “inactive”.
Turning to `Nc1c[n+](N2CCOCC2)no1`, the Potency entry was “inactive”.
On the same count and under the same terms, the entry for `O=C(O)c1cc(=O)c2ccccc2o1` is “inactive”; for `CC1(C)OC(=O)NC1=O` it is “inactive”; for `CC(=O)Oc1cc(C(C)C)c(OCCN(C)C)cc1C` it is “inactive”.
On the same count and under the same terms, the entry for `O=C(O)CN(CCN(CC(=O)O)CC(=O)O)CCN(CC(=O)O)CC(=O)O` is “inactive”; for `CCCCCCCCCCCCOCCO` it is “inactive”; for `OC[C@H]1O[C@@H](n2cnc3c2NC=NC[C@H]3O)C[C@@H]1O` it is “inactive”.
Take `O=C(OOC(=O)c1ccccc1)c1ccccc1`: the Potency result was “inactive”.
Still for that read-out and setting: the entry for `CC(=O)Nc1c(I)cc(I)c(C(=O)O)c1I` is “inactive”; for `CCN(CC)S(=O)(=O)c1ccc(C(=O)O)cc1` it is “inactive”; for `CC(=O)Nc1ncc([N+](=O)[O-])s1` it is “inactive”.
The same measure, in the same setting: for `Cc1cccc(C)c1NC(=O)CN1CCCCCC1` the value was “inactive”.
Consider `Nc1ccc(/C=C/c2ccc(N)cc2S(=O)(=O)O)c(S(=O)(=O)O)c1`, for which the activity change, negative = reduced viability was 3.69% [at 0.757 µM].
Consider `CC(=O)N[C@@H](CC(C)C)C(=O)O`, for which the Potency entry is “inactive”.
Regarding `CC(C)(Oc1ccc(C2CC2(Cl)Cl)cc1)C(=O)O` (stereo unspecified), the Potency result was “inactive”.
The same measure, in the same setting: for `O=C(O)CSCC(=O)NC1CCSC1=O` (stereo unspecified) the value was “inactive”; for `Nc1nc(N)nc(-c2cc(Cl)ccc2Cl)n1`, “inactive”; for `CCCOC(=O)c1ccccc1`, “inactive”.
Same read-out and setting: for `CC(=O)Oc1cccc(O)c1` the value was “inactive”; for `Cc1scc2c1N(C(=O)CN1CCN(C)CC1)c1ccccc1NC2=O`, “inactive”; for `CO[C@]12C[C@@H](COC(=O)c3cncc(Br)c3)CN(C)[C@@H]1Cc1cn(C)c3cccc2c13`, “inactive”.
Take `COC(=O)N/N=C/c1c[n+]([O-])c2ccccc2[n+]1[O-]`: the Potency result is “inactive”.
On the same count and under the same terms, for `CCN1CCC[C@H]1CNC(=O)c1c(O)c(Cl)cc(Cl)c1OC` the value was “inactive”; for `Nc1ccc(S(=O)(=O)NCc2ccccc2)cc1`, “inactive”.
Same read-out and setting: for `Oc1ccc(OCc2ccccc2)cc1` the value was “inactive”; for `CCN(CC)C(=O)c1ccc(O)c(OC)c1`, “inactive”.
The same measure, in the same setting: for `CCC(C)(CN(C)C)OC(=O)c1ccccc1` (stereo unspecified) the value was “inactive”; for `OC1(c2ccc(Cl)cc2)CCNCC1`, “inactive”; for `CSCC[C@H](NC(=O)[C@H](Cc1c[nH]c2ccccc12)NC(=O)CCNC(=O)OC(C)(C)C)C(=O)N[C@@H](CC(=O)O)C(=O)N[C@@H](Cc1ccccc1)C(N)=O`, “inactive”.
On to `CCCc1c(OCCCCc2nn[nH]n2)ccc(C(C)=O)c1O`, for which the Potency entry was “inactive”.
As for `Cc1c(NC(C)C)c(=O)n(-c2ccccc2)n1C`, the Potency result is “inactive”.
Still for that read-out and setting: for `CCCCNC(=O)NS(=O)(=O)c1ccc(N)cc1` the value was “inactive”.
For `OC[C@@H](O)[C@@H](O[C@@H]1O[C@H](CO)[C@H](O)[C@H](O)[C@H]1O)[C@H](O)[C@@H](O)CO`, the Potency result was “inactive”.
Still for that read-out and setting: for `Cn1cc(S(C)=O)c(=O)c2ccc(F)cc21` (stereo unspecified) the value was “inactive”.
